Screening data: PubChem, Broad Institute
A selection follows.
aSyn UTR act = Activators working through SNCA 5'UTR binding (MLPCN) | alpha-synuclein 5'UTR reporter, activators screen | activity score, % (tested at 7.5 µM), hits read low | actives 7.1% (n = 300,000) | AID 1814; in the data active = activity score below about -60%
* = called active by the depositor.

`COc1ccc(C(=O)NOCc2ccccc2)cc1` gave aSyn UTR act -74*.
CCN1CCCC1CNC(=O)c1ccc2c(c1)NC(=O)/C(=C\c1ccc(C)cc1)S2 (configuration not stated) was read as aSyn UTR act 74.
For Fc1ccc(-c2cnc(-c3cccs3)o2)cc1 the results were aSyn UTR act -148*.
Screening Cn1c(/C=C/c2ccc(Br)cc2)nc2ccccc2c1=O returned aSyn UTR act -171*.
For Cc1ccc2[nH]c3c(=O)n(N)c(C)nc3c2c1 the results were aSyn UTR act -70*.
`O=C(Cc1ccccc1[N+](=O)[O-])N1CCc2ccccc2C1` gave aSyn UTR act -103*.
COc1ccc(CN2CCn3ncc(C(=O)Nc4ccccc4)c3C2=O)cc1 was read as aSyn UTR act -86*.
For Cc1ccc(CN=C(N)Nc2nc(C)cc(C)n2)cc1 the results were aSyn UTR act 117.
`O=C(NC1=NCCS1)c1ccc(Cl)cc1` gave aSyn UTR act -180*.
For CCOc1ccc(S(=O)(=O)NCc2ccccn2)cc1NC(=O)c1ccccc1F the results were aSyn UTR act 76.
O=c1c2[nH]c3ccc(F)cc3c2ncn1C1CCCCC1 was read as aSyn UTR act -82*.
`Cc1ccccc1Nc1c(-c2ccccn2)nc2ccccn12` gave aSyn UTR act 64.
Screening Cc1nc2cc(-c3ccccc3)nn2c(C)c1CCC(=O)NCc1ccco1 returned aSyn UTR act 53.
For CCOC(=O)c1c(C)[nH]c(N=Nc2cccc(OC)c2)c1C the results were aSyn UTR act -208*.
COc1ccc(/C=C/C(=O)Nc2ccccc2C(=O)O)cc1 was read as aSyn UTR act 83.
Screening CC1(C)CC(=O)/C(=N/Nc2ccc(Cl)cc2)CO1 returned aSyn UTR act -230*.
`Clc1nc2sccn2c1/C=N/n1cnc2ccccc21` gave aSyn UTR act -148*.
Screening CCCOc1ccc(/C=N/NC(=O)CSc2ccccn2)cc1OC returned aSyn UTR act -77*.
CC(C)(C)c1ccc(OCc2cnc(Cl)s2)cc1 was read as aSyn UTR act -105*.
For Fc1ccc(CCNC(=S)Nc2ccc(F)cc2)cc1 the results were aSyn UTR act -76*.
`COc1cccc(-c2noc(-c3ccc(Cl)nc3)n2)c1` gave aSyn UTR act -182*.
N=c1ccn(CC(=O)c2ccc(-c3ccccc3)cc2)cc1 was read as aSyn UTR act 110.
`O=[N+]([O-])c1ccc(/C=N/N/C(=N/c2ccccn2)c2ccccn2)cc1` gave aSyn UTR act -125*.
`COc1nc(NCCO)nc(Nc2ccccc2F)n1` gave aSyn UTR act -97*.
Screening Cc1ccc(-c2noc(CCCc3ccccc3)n2)cc1 returned aSyn UTR act -77*.
For CCc1ccc(C2=NN(C(C)=O)C(c3ccco3)C2)cc1 (configuration not stated) the results were aSyn UTR act -202*.
Screening c1coc(-c2nc(-c3ccncc3)no2)c1 returned aSyn UTR act -122*.
`CC(C)(C)NC(=O)CCCSc1nc2ccccc2s1` gave aSyn UTR act -133*.
`Cc1nc(NC(=O)c2cnccn2)ccc1Br` gave aSyn UTR act -101*.
Screening O=C(c1ccc2c(c1)OCCCO2)c1cccs1 returned aSyn UTR act -118*.
Cc1ccc2nc(NC(=O)CCCC(=O)O)sc2c1 was read as aSyn UTR act 102.
Oc1ccc(N=C/C=C/c2ccc(Br)cc2)cc1-c1nc2ccccc2s1 was read as aSyn UTR act -107*.
`Cc1ccc(Nc2cccccc2=O)cc1` gave aSyn UTR act -101*.
For CC(C)OC(=O)c1cc2ccccc2[nH]1 the results were aSyn UTR act -84*.
`CC(=O)c1cccc(NC(=O)c2cnn(-c3ccccc3)c2C)c1` gave aSyn UTR act -181*.
Screening CC(C)/C=C1\CC/C(=C\c2cccnc2)C1=O returned aSyn UTR act -62*.
O=C(CNc1cccc(F)c1)N1CCc2ccccc2C1 was read as aSyn UTR act -195*.
`COc1ccc(/C=C2\CCCC(C(=O)C(F)(F)F)=C2O)cc1OC` gave aSyn UTR act -69*.
Screening Nc1c(C(=O)C2CC2)sc2nc3c(cc12)CCC3 returned aSyn UTR act -161*.
COc1ccc(CCC(=O)Nc2sccc2C#N)cc1 was read as aSyn UTR act -156*.
For CCCCCCNC(=O)Nc1ccccc1 the results were aSyn UTR act -88*.
For O=C(Nc1nc(-c2ccccc2)cs1)c1cccs1 the results were aSyn UTR act -144*.
Screening Cc1cc2c(ccc3c2no[n+]3[O-])nn1 returned aSyn UTR act -100*.
For CN1C(=O)CSc2ccc(NC(=O)Nc3ccccn3)cc21 the results were aSyn UTR act -116*.
O=C(NNC(=O)c1cccc2ccccc12)c1ccc2c(c1)OCO2 was read as aSyn UTR act -94*.
For COC(=O)N/N=C/c1ccc([N+](=O)[O-])s1 the results were aSyn UTR act -142*.
CCCC12CN3CCN(CC(C3)/C1=N\NC(=O)c1ccccc1N)C2 was read as aSyn UTR act -76*.
For Nc1nn(-c2ccccc2)nc1C(=O)OCc1ccccc1 the results were aSyn UTR act -63*.
Screening Cc1ccc(-c2cn3cccc(C)c3n2)cc1 returned aSyn UTR act -75*.
COc1ccc(/C=C/c2nc(-c3ccccc3O)n[nH]2)cc1 was read as aSyn UTR act -74*.
For FC(F)Oc1ccc(NC(=S)N2CCc3ccccc32)cc1 the results were aSyn UTR act -133*.
`CC(C)CCNC(=O)C(=O)Nc1ccc2c(c1)N(S(=O)(=O)c1cccs1)CCC2` gave aSyn UTR act -73*.
Cc1ccc(-c2cc(NC(=O)c3ccccc3)on2)cc1 was read as aSyn UTR act -190*.
CC1CCCN(C(=O)COC(=O)c2n[nH]c3ccccc23)C1 (configuration not stated) was read as aSyn UTR act -140*.
`COc1ccc(NC(=O)Nc2cccc(OC)c2)cc1` gave aSyn UTR act -134*.
COc1ccc(-n2c(C)cc(C(=O)CCl)c2C)cc1 was read as aSyn UTR act 65.
Screening CCOc1ccc2nc(NC(=S)N(C)C)sc2c1 returned aSyn UTR act -82*.
`O=C(Nc1cccc(F)c1)c1ccc(Br)o1` gave aSyn UTR act -66*.
For Cc1ccc(C)c(C(=O)Nc2nc3ccccc3[nH]2)c1 the results were aSyn UTR act -69*.
CN(C)N1C(=O)/C(=C/c2ccco2)SC1=Nc1ccccc1 was read as aSyn UTR act -64*.
`Cc1ccc2nsnc2c1NC(=O)CCl` gave aSyn UTR act -82*.
